Records with an inconclusive call do not appear. Entries that show only a call come without a potency. Activity calls are given as the source filed them. Calls follow the shape of the dose curve; as a rule, active = well fitted inhibition curve with a large enough effect; inconclusive = small, poorly fitted or top-dose-only effect; inactive = no such curve, though single readings can be large or run the other way.

The target of the test is Retinaldehyde dehydrogenase 3 (Homo sapiens) (UniProt P47895). Kind of test: qHTS for Inhibitors of the Aldehyde Dehydrogenase Family (ALDH1A3) Primary screen (AID 2061315). To be noted: ALDH inhibition qHTS; series mostly up to 56 µM. (qHTS replaces the single test concentration by a dilution series.)
As for `O=C(Nc1nc(-c2ccccc2)cs1)c1ccncc1NS(=O)(=O)c1cccs1`, the Potency result was “inactive”.

Turning to `COc1ccc(C2Nc3ccccc3C(=O)N2Cc2cccnc2)cc1COc1c(C)cccc1C` (stereo not given), the Potency entry was “inactive”.

As for `Cc1cc(C)nc(NC(=S)N2CCN(c3noc4ccccc34)CC2)c1`, the Potency entry is “inactive”.

As to `COc1cc(-c2nc(Nc3ccc(F)c(F)c3)c3ccccc3n2)cc(OC)n1`, the Potency result was “inactive”.

As to `O=C(CSc1nnc(-c2cccc([S+](=O)([O-])N3CCCC3)c2)n1-c1ccccc1)Nc1cccc(C(F)(F)F)c1`, the Potency entry is “inactive”.

On to `Cc1cc2c(s1)c1cnn(Cc3c(Cl)cccc3Br)c(=O)c1n2C`, for which the Potency entry is “inactive”.

Consider `NC(=O)C1CCN(c2nccc(-c3ccc(Br)cc3)n2)CC1`, for which the Potency result was “inactive”.

`Cc1cc(C)nc(NC(=S)N2CCN(c3ccc4occc4c3)CC2)c1`: the Potency entry was “inactive”.

In the case of `COc1ccc(C(=O)Nc2ccc(-c3nc4ccccc4[nH]3)cc2)cc1C(F)(F)F`, the Potency result is “inactive”.

`C=CC1C(OC2OC(CO)C(O)C(O)C2O)OC=C2C(=O)N3C(C(=O)O)Cc4c([nH]c5ccccc45)C3CC21` (stereo not given): the Potency entry was “inactive”.

In the case of `O=C(Nc1ccc(Cl)c(Cl)c1)Nc1nnc(-c2cccnc2)s1`, the Potency result was “inactive”.

For the compound `O=C(c1c(F)cccc1F)N1CCN(S(=O)(=O)c2ccc3c(c2)OCCO3)CC1`, the Potency entry was “inactive”.

For `O=[S+]([O-])(c1ccc2c(c1)OCCO2)N1CCN([S+](=O)([O-])c2cc(Cl)ccc2F)CC1`, the Potency entry is “inactive”.

For the compound `Cc1ccc(S(=O)(=O)Nc2ccccc2C(=O)Nc2nc(-c3ccc(Cl)cc3)cs2)cc1`, the Potency entry is “inactive”.

For `Cn1ccc2cc(-c3ccc4ncnc(NCc5ccc6c(c5)OCO6)c4c3)ccc21`, the Potency entry is “inactive”.

The values above are taken from PubChem BioAssay (NCATS).
